# PubChem BioAssay (NCI)
# The panel holds about 83,000 compounds, 20% with a hit somewhere; the sample as a whole holds those more often.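 Percent growth is the endpoint: 0 to 100 indicates growth inhibition (40 means 60% inhibition), 0 means no net growth, and negative values indicate cell death.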 Unmarked numbers belong to inactive results. Calls of active or inactive are those of the source. Rule for the calls: active = growth percent below 10; inactive = the rest.
# System: SNB-19 CNS
# Experiment: NCI-60 one-dose screen, 48 h (100 = growth as untreated, 0 = no growth, -100 = all killed)
# Conditions: 10 µM unless noted
row,SMILES,growth
1,O=C1Nc2ccc(Br)cc2/C1=N\c1nnc(-c2ccc(Cl)cc2)o1,72%
2,C#C[C@]1(O)CC[C@H]2[C@@H]3CC=C4c5sc(Nc6cccc(C)n6)nc5CC[C@]4(C)[C@H]3CC[C@@]21C,18.5%
3,CS(=O)(=O)c1ccc2c(c1)c1c(n2Cc2ccc(Cl)cc2)CCCC1,72.3%
4,COc1ccc(-c2nnc(/N=C3/C(=O)Nc4ccc(Br)cc43)o2)cc1,97.8%
5,COc1ccc(S(=O)(=O)n2cc(C=O)c3ccccc32)c(OC)c1,85%
6,O=C1c2c(c3c4cccnc4[nH]c3c3ccc4ccccc4c23)C(=O)N1CCN1CCOCC1,55.6%
7,COc1ccc(NC2=C(Cl)C(=O)C(C)=C(C)C2=O)cc1,95.2%
8,COc1ccc(-c2cc(-c3ccc(Cl)cc3)nc3nc(N)nn23)cc1,91.5%
9,C#C[C@]1(O)CC[C@H]2[C@@H]3CC=C4c5sc(Nc6nc(C)cc(OC)n6)nc5CC[C@]4(C)[C@H]3CC[C@@]21C,55%
10,COc1ccc(/C=C/C(=O)c2nnn(-c3ccc(C(=O)O)cc3)c2C)cc1OC,96.3%
11,COc1cc(O)c2c(c1)/C=C/C[C@H](O)[C@H](O)C(=O)/C=C\C[C@H](C)OC2=O,52.3%
12,COc1ccccc1/C=C/C(=O)c1nnn(-c2ccc(C(=O)O)cc2)c1C,87.9%
13,O=S(=O)(Nc1ccc(C2CC2)cc1)c1ccc(-c2cnc(C3CC3)o2)cc1,73.7%
14,COc1cc(/C=N/Nc2ccnc3cc(Cl)ccc23)cc(OC)c1O,-24.5% (active)
15,COc1ccc(-c2nc(SCC(C)C)nc(N/N=C\c3cccc([N+](=O)[O-])c3)c2C#N)cc1,38.6%
16,CCCCCCNC(=O)Oc1ccc(/C(=C(\C)c2ccc(OC)cc2)c2ccc(OCCN(C)C)cc2)cc1,74.9%
17,CCCCSc1nnc(-c2ccc(-c3ccc(Cl)cc3)nc2C)o1,97.8%
18,CC(C)c1nn(-c2ccccc2)c(N2CCCCC2)c1/C=N/NC(N)=S,92%
19,C#C[C@]1(O)CC[C@H]2[C@@H]3CC=C4c5sc(Nc6ccc(OC)nc6)nc5CC[C@]4(C)[C@H]3CC[C@@]21C,50.5%

row,SMILES,growth
1,COc1cc(-c2noc(C[C@@H](NC(=O)OCc3ccccc3)C(C)C)n2)cc(OC)c1OC,89.6%
2,COc1ccc(-c2ccc3c4c(cccc24)C(=O)N(N2C(=O)c4cccc5cccc(c45)C2=O)C3=O)cc1,96.3%
3,Cc1nn(-c2ccc(Br)cc2)c2nc(CCl)[nH]c(=O)c12,97.1%
4,CN1CCN(c2ccc(C(=O)Nc3cccc(-c4cn(-c5ccc(S(N)(=O)=O)cc5)nn4)c3)cc2C(F)(F)F)CC1,86.6%
5,COc1ccc(Cn2cc3c(c2-c2ccccc2)CCCc2cnoc2-3)cc1[N+](=O)[O-],75.6%
6,NS(=O)(=O)Oc1ccc2nc(Nc3ccc(F)c(F)c3)ccc2c1,102%
7,O=C1c2c(c3c4cc(Br)ccc4[nH]c3c3ccc4ccccc4c23)C(=O)N1CCN1CCNCC1,77.3%
8,CC1CCN(S(=O)(=O)c2ncsc2-c2ccccc2)CC1,83%
9,O=C1NC(=O)c2c1c1c3ccccc3ccc1c1[nH]c3ccccc3c21,3.4% (active)
10,COc1cc([C@H]2OC[C@H]3[C@@H]2CO[C@@H]3c2ccc(O)c(OC)c2)ccc1O,104%
11,CCN(CC)CCN1C(=O)c2c(c3c4cc(Br)ccc4[nH]c3c3ccc4ccccc4c23)C1=O,-92.7% (active)
12,CC(C)=CCC[C@](C)(O)[C@H]1CC[C@]2(C)[C@@H]1CC[C@@H]1[C@@]3(C)CCC(NC(=O)c4ccccc4C(=O)O)C(C)(C)[C@@H]3CC[C@]12C (stereo partly specified),86.3%
13,Clc1ccc(-c2csc(N/N=C/c3nc4ccccc4n3C3CC3)n2)cc1,98.3%
14,Cc1ccc(-c2csc(N/N=C/c3nc4ccccc4n3C3CC3)n2)cc1,81.2%
15,C#C[C@]1(O)CC[C@H]2[C@@H]3CC=C4c5sc(-c6ccccn6)nc5CC[C@]4(C)[C@H]3CC[C@@]21C,72.4%
16,O=C1c2c(c3c4cccnc4[nH]c3c3ccc4ccccc4c23)C(=O)N1CCN1CCNCC1,76.3%
17,O=C1c2c(c3c4cccnc4[nH]c3c3ccc4ccccc4c23)C(=O)N1CCN1CCCCC1,41.1%
18,COc1ccc(-c2nc(SCCC(C)C)nc(N/N=C\c3ccc(O)cc3)c2C#N)cc1,60.1%
19,CN(C)C(=O)C1=NC(CO)C(=O)N(c2ccc(Cl)cc2)N1 (stereo unspecified),102%

# System: U251 CNS
# Experiment: as above
# Conditions: 10 µM unless noted
row,SMILES,growth
1,O=C1Nc2ccc(Br)cc2/C1=N\c1nnc(-c2ccc(Cl)cc2)o1,60.5%
2,C#C[C@]1(O)CC[C@H]2[C@@H]3CC=C4c5sc(Nc6cccc(C)n6)nc5CC[C@]4(C)[C@H]3CC[C@@]21C,6.3% (active)
3,CS(=O)(=O)c1ccc2c(c1)c1c(n2Cc2ccc(Cl)cc2)CCCC1,68.1%
4,COc1ccc(-c2nnc(/N=C3/C(=O)Nc4ccc(Br)cc43)o2)cc1,107%
5,COc1ccc(S(=O)(=O)n2cc(C=O)c3ccccc32)c(OC)c1,52.8%
6,O=C1c2c(c3c4cccnc4[nH]c3c3ccc4ccccc4c23)C(=O)N1CCN1CCOCC1,51.6%
7,COc1ccc(NC2=C(Cl)C(=O)C(C)=C(C)C2=O)cc1,88.6%
8,COc1ccc(-c2cc(-c3ccc(Cl)cc3)nc3nc(N)nn23)cc1,91%
9,C#C[C@]1(O)CC[C@H]2[C@@H]3CC=C4c5sc(Nc6nc(C)cc(OC)n6)nc5CC[C@]4(C)[C@H]3CC[C@@]21C,34.2%
10,COc1ccc(/C=C/C(=O)c2nnn(-c3ccc(C(=O)O)cc3)c2C)cc1OC,93.8%
11,COc1cc(O)c2c(c1)/C=C/C[C@H](O)[C@H](O)C(=O)/C=C\C[C@H](C)OC2=O,34.6%
12,COc1ccccc1/C=C/C(=O)c1nnn(-c2ccc(C(=O)O)cc2)c1C,86.4%
13,O=S(=O)(Nc1ccc(C2CC2)cc1)c1ccc(-c2cnc(C3CC3)o2)cc1,68.7%
14,COc1cc(/C=N/Nc2ccnc3cc(Cl)ccc23)cc(OC)c1O,-87.1% (active)
15,COc1ccc(-c2nc(SCC(C)C)nc(N/N=C\c3cccc([N+](=O)[O-])c3)c2C#N)cc1,13%
16,CCCCCCNC(=O)Oc1ccc(/C(=C(\C)c2ccc(OC)cc2)c2ccc(OCCN(C)C)cc2)cc1,58.8%
17,CCCCSc1nnc(-c2ccc(-c3ccc(Cl)cc3)nc2C)o1,104%
18,CC(C)c1nn(-c2ccccc2)c(N2CCCCC2)c1/C=N/NC(N)=S,97.9%
19,C#C[C@]1(O)CC[C@H]2[C@@H]3CC=C4c5sc(Nc6ccc(OC)nc6)nc5CC[C@]4(C)[C@H]3CC[C@@]21C,17.8%

row,SMILES,growth
1,COc1cc(-c2noc(C[C@@H](NC(=O)OCc3ccccc3)C(C)C)n2)cc(OC)c1OC,98.4%
2,COc1ccc(-c2ccc3c4c(cccc24)C(=O)N(N2C(=O)c4cccc5cccc(c45)C2=O)C3=O)cc1,104%
3,Cc1nn(-c2ccc(Br)cc2)c2nc(CCl)[nH]c(=O)c12,98.5%
4,CN1CCN(c2ccc(C(=O)Nc3cccc(-c4cn(-c5ccc(S(N)(=O)=O)cc5)nn4)c3)cc2C(F)(F)F)CC1,59.6%
5,COc1ccc(Cn2cc3c(c2-c2ccccc2)CCCc2cnoc2-3)cc1[N+](=O)[O-],77.5%
6,NS(=O)(=O)Oc1ccc2nc(Nc3ccc(F)c(F)c3)ccc2c1,91.9%
7,O=C1c2c(c3c4cc(Br)ccc4[nH]c3c3ccc4ccccc4c23)C(=O)N1CCN1CCNCC1,-47.3% (active)
8,CC1CCN(S(=O)(=O)c2ncsc2-c2ccccc2)CC1,57.9%
9,O=C1NC(=O)c2c1c1c3ccccc3ccc1c1[nH]c3ccccc3c21,11.1%
10,COc1cc([C@H]2OC[C@H]3[C@@H]2CO[C@@H]3c2ccc(O)c(OC)c2)ccc1O,97%
11,CCN(CC)CCN1C(=O)c2c(c3c4cc(Br)ccc4[nH]c3c3ccc4ccccc4c23)C1=O,-86.3% (active)
12,CC(C)=CCC[C@](C)(O)[C@H]1CC[C@]2(C)[C@@H]1CC[C@@H]1[C@@]3(C)CCC(NC(=O)c4ccccc4C(=O)O)C(C)(C)[C@@H]3CC[C@]12C (stereo partly specified),88.6%
13,Clc1ccc(-c2csc(N/N=C/c3nc4ccccc4n3C3CC3)n2)cc1,97.2%
14,Cc1ccc(-c2csc(N/N=C/c3nc4ccccc4n3C3CC3)n2)cc1,43.8%
15,C#C[C@]1(O)CC[C@H]2[C@@H]3CC=C4c5sc(-c6ccccn6)nc5CC[C@]4(C)[C@H]3CC[C@@]21C,51.1%
16,O=C1c2c(c3c4cccnc4[nH]c3c3ccc4ccccc4c23)C(=O)N1CCN1CCNCC1,56.2%
17,O=C1c2c(c3c4cccnc4[nH]c3c3ccc4ccccc4c23)C(=O)N1CCN1CCCCC1,55.1%
18,COc1ccc(-c2nc(SCCC(C)C)nc(N/N=C\c3ccc(O)cc3)c2C#N)cc1,29.4%
19,CN(C)C(=O)C1=NC(CO)C(=O)N(c2ccc(Cl)cc2)N1 (stereo unspecified),101%
